Bioassay records from PubChem BioAssay.
Rows were chosen to be rich in hits. Some 10% of all compounds tested hit in one or more screens of this group.
G9a inh: qHTS Assay for Inhibitors of Histone Lysine Methyltransferase G9a; Histone-lysine N-methyltransferase EHMT2 (Homo sapiens), Q96KQ7; G9a H3K9 monomethylation, AlphaScreen, 2 h; Potency, µM (series often up to 102 µM), without a hit: at the highest dose activity, negative = inhibition, usual class: inhibitors; 8.8% of 350,000 active; also: potency is read from the fitted curve at half-maximal effect; % is scaled to controls: 0 for no effect and ±100 for the full control effect; nearly all actives have a fitted effect of over 75% in size
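Methyltransferase reactions run at room temperature for 2 h (20 nM enzyme, 500 nM biotin-H3K9 peptide, 20 uM SAM) after a 15 min compound preincubation; product detected by AlphaScreen beads and anti-H3K9me1 antibody.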
HP1b chromo inh: HTS for Inhibitors of HP1-beta Chromodomain Interactions with Methylated Histone Tails; Chromobox protein homolog 1 (Homo sapiens), P83916; Potency, µM (series often up to 114 µM), for inactives: top-dose activity change, negative = inhibition, usual class: inhibitors; 0.56% of 390,000 active; AlphaScreen HP1-beta / biotin-H3K9me3 peptide binding; also: potency is read from the fitted curve at half-maximal effect; nearly all actives have a fitted effect of over 70% in size
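AlphaScreen: HP1-beta (50 nM) preformed 30 min with biotin-H3(1-18)K9me3 peptide (50 nM) in PBS pH 7.4, 0.01% Tween-20. Compound added for 30 min at RT, then streptavidin donor/nickel chelate acceptor beads (10 ug/mL) for 30 min.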
Six1-Eya2 inh: qHTS Assay for Inhibitors of the Six1/Eya2 Interaction | 0.56% of 360,000 active | AlphaScreen GST-Six1/His-Eya2 binding, biochemical; active compounds read low | Homeobox protein SIX1 (Homo sapiens) + Protein phosphatase EYA2 (Homo sapiens), … | AID 651725, 2012 | activity change, % (concentration not given with the values); in the data active = activity change below about -65%; inconclusive = mostly about -30% to -63%; also: % is scaled to controls: 0 for no effect and ±100 for the full control effect
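Homogeneous AlphaScreen proximity assay pairing GST-Six1 with His-tagged Eya2 (added as 5X mix: 250 nM and 500 nM) in 50 mM Tris pH 8.0, 300 mM NaCl, 1 mM TCEP. Glutathione donor and nickel acceptor beads; 1 h, 37 °C, dark.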
CtBP-E1A blk: qHTS Assay for Inhibitors of the CtBP/E1A Interaction; AlphaScreen GST-E1A/His-CtBP binding, 1536-well; active compounds read low; activity change, % (no concentration beside the values); CtBP / adenovirus E1A interaction (AlphaScreen); 0.49% of 340,000 active; in the data active = activity change below about -65%; inconclusive = mostly about -30% to -63%; also: % is scaled to controls: 0 for no effect and ±100 for the full control effect
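AlphaScreen with 125 nM GST-E1A and 125 nM His-CtBP (5X stocks) in Tris pH 8.0, 300 mM NaCl, BSA, Tween 20, TCEP. Compounds preincubated 2 h at 37 deg C, then glutathione donor/nickel acceptor beads added for 1 h at 37 deg C in dark.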
BAZ2B block: qHTS Assay for Inhibitors of BAZ2B; Bromodomain adjacent to zinc finger domain protein 2B (Homo sapiens), Q9UIF8; AlphaScreen BAZ2B-H3K14Ac peptide displacement; Potency, µM (series often up to 114 µM), for inactives: at the top dose activity change, negative = inhibition, most hits filed as inhibitors; 4.4% of 360,000 active; AID 504333, 2011; also: potency is read from the fitted curve at half-maximal effect; % is scaled to controls: 0 for no effect and ±100 for the full control effect; nearly all actives have a fitted effect of over 60% in size
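Complex of BAZ2B and biotin-H3K14Ac (50 nM apiece) forms over 30 min at RT, then faces library compounds up to 110 uM for another 30 min; AlphaScreen beads added, 20 min dark incubation, luminescence read.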
JMJD2A Tudor: qHTS Assay for Inhibitors of JMJD2A-Tudor Domain; 4.4% of 390,000 active; AlphaScreen JMJD2A-Tudor / H3K4me3 peptide binding; Potency, µM (highest dose often 114 µM), inactives show top-dose activity change, negative = inhibition, hits mostly inhibitors; AID 504339, 2011; also: potency is read from the fitted curve at half-maximal effect; % is scaled to controls: 0 for no effect and ±100 for the full control effect; nearly all actives have a fitted effect of over 50% in size
* hit, by the source's call; ? = inconclusive; · = no result shown; ! = a repeat was not active; [ ] = another dose, or the depositor's remark. Unless noted, calls follow the shape of the dose curve; as a rule, active = well fitted inhibition curve with a large enough effect; inconclusive = small, poorly fitted or top-dose-only effect; inactive = no such curve, though single readings can be large or run the other way.

SMILES	G9a inh	HP1b chromo inh	Six1-Eya2 inh	CtBP-E1A blk	BAZ2B block	JMJD2A Tudor
Cc1oc(-c2cccc(Cl)c2)nc1CSc1nncn2c1cc1occc12	10%[59 µM]	29%	·	·	-1%	-16%
CCOc1ccc(Cn2nnc(C(=O)Nc3cccc(SC)c3)c2N)cc1	3%[59 µM]	49%	·	·	1%	0%
COc1cc(/C=C2/C(=N)N3C(=NC2=O)SN=C3S(=O)(=O)C(C)C)ccc1OC(=O)c1ccco1	40µM*	-7%[57 µM]	-8	·	56µM*	-31%
CCOC(=O)C1=C(C)N(CC(C)C)C(=O)/C1=C\c1ccc(OCC(=O)Nc2ccccc2)cc1	50µM*	-5%	-3	0	-37%[57.1 µM]	-36%[57.1 µM]
COc1ccc(C2C(C(C)=O)=C(O)C(=O)N2CCO)c(OC)c1 (centres undefined)	50µM*	11%	2	-2	?	?
C=Cc1ccc(CN2C(=O)N(c3cccc(Cl)c3)S(=O)(=O)c3ccccc32)cc1	13%[59 µM]	7%	·	·	-3%	-16%
O=C(O)CCc1nn2c3ccccc3n(CCO)c2nc1=O	?	22%	5	9	-8%	-14%
Cc1cc(C(=O)Nc2ccc(N3CCCC3)c(Cl)c2)ccc1[N+](=O)[O-]	-7%[59 µM]	?	?	?	28µM*	25µM*
COc1ccccc1-n1c(=S)[nH]c2c(sc(=S)n2-c2ccccc2C)c1=O	?	?	-30	-6	-24%	79µM*
C=CCN1C(=O)/C(=N/n2cnnc2)c2ccccc21	1%[12.7 µM]	7%	5	-1	-33%	-10%
Cc1ccc(C)c(CSc2nnc(C)n3c2cc2sccc23)c1	-8%[59 µM]	31%	·	·	-14%	-12%
O=C(COc1ccc(Cl)cc1)Nc1nnc(S(=O)(=O)N2CCCCCC2)s1	3.2µM*!	?	7	5	1.8µM*!	10µM*!
Cc1ccc(/C(O)=C2\C(=O)C(=O)N(CCc3c[nH]c4ccccc34)C2c2cccnc2)cc1 (centres undefined)	50µM*	7%	-5	-6	-4%	?
CC(=O)C1=C(S(=O)(=O)c2ccc(C)cc2)CS(=O)(=O)C1	1.3µM*	14µM*	-14	-2	?	22µM*
O=c1[nH]c2ccc(NC(=S)Nc3ccc(Cl)cc3)cc2[nH]1	-2%[59 µM]	-10%	-4	-1	8%	-17%
C#CCOCCOCCOCCNc1nc(N2CCN(C(=O)[C@H](CCCN=C(N)N)n3cc(C(N)[C@@H](C)CC)nn3)CC2)nc(N2CCN(C(=O)[C@H](CCC(=O)O)n3cc([C@@H](N)CC(N)=O)nn3)CC2)n1 (some centres undefined)	·	14%	-1	-26	·	50µM*
OCCNCC(O)Cn1c2ccccc2c2ccccc21 (centres undefined)	3%	54%	9	9	-18%	-25%
CC1CC(C)CN(Cc2nc(N)nc(Nc3ccc4ccccc4c3)n2)C1 (centres undefined)	-6%[59 µM]	-8%	-16	-7	50µM*	-15%[11.4 µM]
Cc1ccc(-c2noc(-c3ccc(N4CCOCC4)c([N+](=O)[O-])c3)n2)cc1	-18%[59 µM]	29%	·	·	?	-11%
CC(C(=O)Nc1ccccc1C(F)(F)F)n1nc(-c2ccccc2)c2c(c1=O)CCCC2 (centres undefined)	-6%[59 µM]	22%	·	·	-5%	-20%
COC(=O)c1ccc(COc2ccc(/C=N/Nc3cccc(C(=O)O)c3)cc2)cc1	8.9µM*	?	-17	-8	?	56µM*
O=C(/C=C/c1ccc(Cl)cc1)NC(=S)Nc1ccc(C(=O)O)cc1	?	?	22	8	50µM*	22µM*
O=C(NCCCN1CCOCC1)c1ccc(N2CCOCC2)c([N+](=O)[O-])c1	50%	8%	8	5	2%	-16%
Cc1ccc(S(=O)(=O)NNC(=O)c2cccc(O)c2)cc1	-1%	38%	5	4	0%	-18%
S=c1[nH]c2ccc(Cc3ccc4[nH]c(=S)[nH]c4c3)cc2[nH]1	0.28µM*	-11%	-7	-3	-20%	-16%
SMILES	G9a inh	HP1b chromo inh	Six1-Eya2 inh	CtBP-E1A blk	BAZ2B block	JMJD2A Tudor
CSc1c[n+]2c(n1C)CCC2	?	6%	5	19	13%	32µM*
COc1ccc(NC(=S)NC(NC(=O)c2cccc(Cl)c2)C(Cl)(Cl)Cl)c([N+](=O)[O-])c1 (centres undefined)	?	?	-25	-17	?	22µM*
CCc1nnc(NS(=O)(=O)c2ccccc2)s1	11%[0.501 µM]	35%	7	6	-19%	-18%
COc1cc(NC(=O)C2=CC(c3ccc(F)cc3)=NS(=O)(=O)N2C)cc(OC)c1OC	-36%[59 µM]	50%	·	·	3%	1%
COc1ccc(C2C(C(=O)Nc3cccnc3)=C(C)Nc3nc(SCc4ccccc4)nn32)cc1 (centres undefined)	2%[59 µM]	5%	·	·	?	-15%
Cc1ccc2cc(CN(C(=O)c3cccc(Cl)c3)c3ccccc3)c(=O)[nH]c2c1	-3%[59 µM]	38%	·	·	-2%	-6%
Cn1nnnc1Sc1ncnc2scc(-c3ccccc3)c12	16%[59 µM]	17%	-3	3	2%	-3%
COc1ccc(/C=N/n2c(-c3n[nH]c4c3CCC4)n[nH]c2=S)cc1	1.6µM*	-17%	1	8	-21%	10µM*
COc1ccc(C2c3c(n(C)c4ccccc34)C(=O)N2CC(=O)Nc2ccc(C)cc2Cl)cc1 (centres undefined)	?	-10%	·	·	-28%	-29%
Cc1ccc(N(C)S(=O)(=O)c2ccc3[nH]c4c(c3c2)CCCC4)cc1	?	-10%	·	·	?	?
Cc1cccc(NC(=O)CSCC(=O)Nc2ccccc2N2CCCC2)c1	?	-5%	-7	-8	35µM*	?
CN(Cc1cc(Cl)cc(Cl)c1O)Cc1c(O)ccc2ccccc12	·	-7%[57 µM]	-14	-12	·	?
CCOc1cc2c(cc1OCC)C(c1c(F)cccc1Cl)CC(=O)N2 (centres undefined)	-10%[59 µM]	14%	·	·	-2%	-20%
COc1ccc(-n2c(SCC(=O)N3CCN(c4ccccc4)CC3)nc3c(c2=O)SCC3)cc1	45µM*	7%	-1	-11	-37%	-27%
c1ccc(-n2cnc3ccccc32)nc1	·	32%	-11	-2	9%	-7%
CC(=O)Nc1cc(C(=O)Nc2ccc3c(c2)N(C)C(=O)c2ccccc2S3)ccc1C	4%[59 µM]	17%	·	·	0%	-9%
Cc1ccc(-n2c(=O)c3c(cnn3C)n(Cc3ccccc3F)c2=O)cc1	-23%[59 µM]	18%	·	·	-12%	-4%
COc1ccc(C(=O)NCCn2cc(SCc3cccc(F)c3)c3ccccc32)cc1OC	-7%[59 µM]	7%	·	·	?	-31%
